Measured potencies and affinities stand elsewhere. Activity calls are given as the source filed them. How the calls were made is not given here.
Experiment: CEM21 cell cytotoxicity, dose response, cytotoxicity control, plate reader, dry powder (AID 687026)
Conditions: CEM21 cells cytotoxicity; series mostly up to 35 µM

Structure (SMILES)	outcome
CCCn1nc(C(=O)Nc2ccc3nc(N4CCOCC4)sc3c2)ccc1=O	inactive
Cc1noc(C)c1S(=O)(=O)Nc1cccc2c1O[C@@H](CN(C)Cc1ccc(C(F)(F)F)cc1)[C@@H](C)CN([C@@H](C)CO)C2=O	inactive
CC1(C)CC(NC(=O)C(=O)Nc2ccc(Cl)cc2)CC(C)(C)N1	inactive
COc1ccc(S(=O)(=O)NCc2ccncc2)cc1OC	inactive
C[C@H]1CCCCO[C@@H](CN(C)Cc2ccncc2)[C@@H](C)CN([C@@H](C)CO)C(=O)c2cc(NC(=O)Nc3ccccc3)ccc2O1	inactive
Cc1noc(C)c1S(=O)(=O)N(C)C[C@@H]1Oc2ccc(NC(=O)Nc3ccccc3)cc2CC(=O)N([C@@H](C)CO)C[C@@H]1C	inactive
CCCC#Cc1ccc2c(c1)O[C@@H](CN(C)S(=O)(=O)c1cccc(F)c1)[C@@H](C)CN([C@H](C)CO)S2(=O)=O	inactive
O=S(=O)(NCc1ccncc1)c1ccc2c(c1)OCCO2	inactive
Cn1c(C(=O)N2CCN(c3nc4ccccc4s3)CC2)cc2sccc21	inactive
CC(=O)Nc1ccc(NC(=O)CN(c2ccc(C34CC5CC(CC(C5)C3)C4)cc2)S(C)(=O)=O)cc1	inactive
CCOc1ccc(OCC)c(S(=O)(=O)NCc2ccncc2)c1	inactive
CCOc1ccc(C)cc1S(=O)(=O)NCc1ccncc1	inactive
Cc1noc(C)c1S(=O)(=O)Nc1cccc2c1O[C@H](CN(C)Cc1ccc(C(F)(F)F)cc1)[C@@H](C)CN([C@@H](C)CO)C2=O	inactive
Cc1noc(C)c1S(=O)(=O)Nc1cccc2c1O[C@@H](CN(C)Cc1ccc(C(F)(F)F)cc1)[C@H](C)CN([C@@H](C)CO)C2=O	inactive

From PubChem BioAssay AID687026 (Broad Institute, 2013)
